# Test results: PubChem BioAssay (EPA / NIEHS)
# Inconclusive results are not listed. Activity calls are given as the source filed them. How the source made its calls: active means hit-call score of the fitted dose curve at least 0.9, where 1 is the maximum; inconclusive means response in the unintended direction; inactive means score below 0.9.
# Key:
# AR (gene 367) = AR (gene 367) (UniProt P10275); experiment: ACEA_AR_antagonist_80hr: ACEA Biosciences xCELLigence Real-Time Cell Analysis on Androgen Receptor Antagonism for Proliferation (AID 2283787);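 further: 22Rv1 human prostate cancer cells with growth followed by electrical impedance; hits lower the impedance growth signal relative to DMSO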
# AR (gene 367), sequence (P10275 whole entry, looked up): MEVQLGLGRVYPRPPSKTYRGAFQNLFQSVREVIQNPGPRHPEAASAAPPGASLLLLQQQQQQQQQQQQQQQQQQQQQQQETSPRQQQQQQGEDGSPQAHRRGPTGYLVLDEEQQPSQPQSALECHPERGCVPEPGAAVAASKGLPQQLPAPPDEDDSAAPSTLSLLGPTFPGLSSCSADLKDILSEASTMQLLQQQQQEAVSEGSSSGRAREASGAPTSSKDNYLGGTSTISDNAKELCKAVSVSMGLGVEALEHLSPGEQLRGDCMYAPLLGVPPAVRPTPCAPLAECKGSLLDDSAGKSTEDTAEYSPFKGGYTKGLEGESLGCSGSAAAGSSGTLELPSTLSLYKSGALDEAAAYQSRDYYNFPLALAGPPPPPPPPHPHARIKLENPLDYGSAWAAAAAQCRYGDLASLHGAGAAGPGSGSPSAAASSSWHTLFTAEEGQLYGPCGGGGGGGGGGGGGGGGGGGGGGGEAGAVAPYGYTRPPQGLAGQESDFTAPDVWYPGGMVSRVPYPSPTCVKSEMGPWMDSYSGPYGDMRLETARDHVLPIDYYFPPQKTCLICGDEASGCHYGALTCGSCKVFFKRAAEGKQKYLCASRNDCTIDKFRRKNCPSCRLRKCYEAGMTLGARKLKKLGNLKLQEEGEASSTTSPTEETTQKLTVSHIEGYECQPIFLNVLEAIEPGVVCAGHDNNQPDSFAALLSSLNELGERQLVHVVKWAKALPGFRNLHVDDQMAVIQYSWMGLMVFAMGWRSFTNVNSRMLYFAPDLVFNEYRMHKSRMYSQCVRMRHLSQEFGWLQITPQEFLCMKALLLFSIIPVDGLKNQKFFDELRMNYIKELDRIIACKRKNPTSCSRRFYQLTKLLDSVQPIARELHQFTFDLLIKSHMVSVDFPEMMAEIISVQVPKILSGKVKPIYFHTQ
# Procedure, shortened: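 Impedance readout (RT-CES), 80 h post-dose; loss-of-signal vs DMSO baseline. 22Rv1 cells in assay medium. Compounds: 8-pt 1:4 series, max 100 uM final, up to 0.5% DMSO; n = 2.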
# [1] = ATG_M_19_XSP1: Attagene TRANS-FACTORIAL Multi-Species (XSP1) HepG2 Assay for M19 Transcription Factor (Internal Marker) (AID 2283798)
# Procedure, shortened: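 HepG2 cells transiently transfected with multiplexed GAL4-UAS reporter units, dosed 24 h with 3 nM 6-alpha-fluorotestosterone present for partial AR stimulation. Reporter mRNA measured by RT-PCR with capillary electrophoresis; gain-of-signal fitted relative to DMSO.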
# [2] = ATG_M_32_XSP1: Attagene TRANS-FACTORIAL Multi-Species (XSP1) HepG2 Assay for M32 Transcription Factor (Internal Marker) (AID 2283799)
# Procedure, shortened: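 HepG2 cells transiently transfected with multi-species TRANS reporter units, dosed 24 h with 3 nM 6-alpha-fluorotestosterone present. Internal-marker reporter mRNA quantified by RT-PCR and capillary electrophoresis; positive-direction fit versus DMSO.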
# [3] = target: Peroxisome proliferator-activated receptor gamma (Homo sapiens) (UniProt P37231); experiment: ATG_hPPARg_XSP1: Attagene TRANS-FACTORIAL Multi-Species (XSP1) HepG2 Assay for human Peroxisome Proliferator-activated Receptor gamma (PPARg) (AID 2283800)
# Peroxisome proliferator-activated receptor gamma (Homo sapiens), sequence (P37231 whole entry, looked up, the tested form may be a part): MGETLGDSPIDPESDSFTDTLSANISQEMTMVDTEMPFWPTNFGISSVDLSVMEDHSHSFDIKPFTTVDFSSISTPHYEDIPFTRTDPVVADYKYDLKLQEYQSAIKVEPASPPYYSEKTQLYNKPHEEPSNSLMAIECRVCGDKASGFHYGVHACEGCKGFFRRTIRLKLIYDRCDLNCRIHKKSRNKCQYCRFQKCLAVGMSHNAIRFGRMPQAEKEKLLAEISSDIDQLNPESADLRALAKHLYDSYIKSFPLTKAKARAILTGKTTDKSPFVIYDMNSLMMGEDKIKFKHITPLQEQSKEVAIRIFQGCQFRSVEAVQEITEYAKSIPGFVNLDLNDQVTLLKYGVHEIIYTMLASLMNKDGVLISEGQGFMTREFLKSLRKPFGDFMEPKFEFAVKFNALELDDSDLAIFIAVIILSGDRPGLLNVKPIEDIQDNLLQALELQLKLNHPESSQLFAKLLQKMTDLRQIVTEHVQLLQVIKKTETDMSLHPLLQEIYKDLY
# Procedure, shortened: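 HepG2 cells transiently transfected with GAL4-UAS reporter units carrying chimeric NR-Gal4 proteins; 3 nM 6-alpha-fluorotestosterone present. After 24 h dosing, reporter mRNA quantified by RT-PCR and capillary electrophoresis; gain of signal relative to DMSO.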
# [4] = system: zebrafish Peroxisome Proliferator-activated Receptor gamma (PPARg), gene 557037; experiment: ATG_zfPPARg_XSP1: Attagene TRANS-FACTORIAL Multi-Species (XSP1) HepG2 Assay for zebrafish Peroxisome Proliferator-activated Receptor gamma (PPARg) (AID 2283801)
# Procedure, shortened: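 HepG2 cells transiently transfected with GAL4-UAS reporter units including a zebrafish PPARg–GAL4 chimera, dosed 24 h with 3 nM 6-alpha-fluorotestosterone present. Reporter mRNA quantified by RT-PCR, FAM labelling, HpaI digestion and capillary electrophoresis; induction versus DMSO.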
# [5] = target: mouse Peroxisome Proliferator-activated Receptor gamma (PPARg), Pparg (gene 19016) (UniProt P37238); experiment: ATG_mPPARg_XSP1: Attagene TRANS-FACTORIAL Multi-Species (XSP1) HepG2 Assay for mouse Peroxisome Proliferator-activated Receptor gamma (PPARg) (AID 2283802)
# mouse Peroxisome Proliferator-activated Receptor gamma (PPARg), Pparg (gene 19016), sequence (P37238 whole entry, looked up, the tested form may be a part): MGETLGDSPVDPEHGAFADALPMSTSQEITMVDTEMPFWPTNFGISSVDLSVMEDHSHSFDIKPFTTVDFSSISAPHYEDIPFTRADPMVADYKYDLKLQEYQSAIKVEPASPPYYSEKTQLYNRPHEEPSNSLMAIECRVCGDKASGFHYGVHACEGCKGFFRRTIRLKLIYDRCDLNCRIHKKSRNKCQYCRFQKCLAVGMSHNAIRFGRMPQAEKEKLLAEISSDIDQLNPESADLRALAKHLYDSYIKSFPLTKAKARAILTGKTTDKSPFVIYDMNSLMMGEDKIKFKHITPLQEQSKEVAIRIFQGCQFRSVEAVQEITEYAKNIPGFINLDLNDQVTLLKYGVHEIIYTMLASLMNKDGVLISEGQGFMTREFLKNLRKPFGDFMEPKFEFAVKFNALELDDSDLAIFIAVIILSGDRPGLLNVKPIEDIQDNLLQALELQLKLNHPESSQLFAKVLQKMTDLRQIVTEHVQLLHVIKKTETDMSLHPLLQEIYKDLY
# Procedure, shortened: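 HepG2 cells transiently transfected with GAL4-UAS reporter units driven by mouse PPARg–GAL4 chimera; 3 nM 6-alpha-fluorotestosterone present. After 24 h dosing, reporter mRNA quantified by RT-PCR, fluorescent labelling and capillary electrophoresis; gain of signal versus DMSO.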
# [6] = target: Nuclear receptor subfamily 1 group I member 2 (Mus musculus) (UniProt O54915); experiment: ATG_mPXR_XSP1: Attagene TRANS-FACTORIAL Multi-Species (XSP1) HepG2 Assay for mouse Pregnane X Receptor (PXR) (AID 2283803)
# Nuclear receptor subfamily 1 group I member 2 (Mus musculus), sequence (O54915 whole entry, looked up, the tested form may be a part): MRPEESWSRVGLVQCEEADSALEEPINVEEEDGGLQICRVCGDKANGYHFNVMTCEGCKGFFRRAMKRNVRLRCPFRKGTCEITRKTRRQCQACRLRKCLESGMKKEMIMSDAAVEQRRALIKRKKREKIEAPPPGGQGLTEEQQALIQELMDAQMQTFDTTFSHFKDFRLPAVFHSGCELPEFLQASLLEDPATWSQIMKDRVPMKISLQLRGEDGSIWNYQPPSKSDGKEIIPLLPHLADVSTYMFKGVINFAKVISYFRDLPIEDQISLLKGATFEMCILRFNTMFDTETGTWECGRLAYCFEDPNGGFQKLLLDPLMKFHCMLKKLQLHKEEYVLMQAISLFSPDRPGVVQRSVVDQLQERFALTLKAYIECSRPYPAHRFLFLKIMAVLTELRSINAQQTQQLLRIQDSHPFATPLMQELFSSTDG
# Procedure, shortened: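 Transiently transfected HepG2 cells expressing a receptor-Gal4 chimera drive a GAL4-UAS reporter; 3 nM 6-alpha-fluorotestosterone included. Reporter mRNA read 24 h post-dose by RT-PCR and capillary electrophoresis; gain of signal relative to DMSO.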
# [7] = target: human Thyroid hormone Receptor alpha (TRa), THRA (gene 7067) (UniProt P10827); experiment: ATG_hTRa_XSP1: Attagene TRANS-FACTORIAL Multi-Species (XSP1) HepG2 Assay for human Thyroid hormone Receptor alpha (TRa) (AID 2283805)
# human Thyroid hormone Receptor alpha (TRa), THRA (gene 7067), sequence (P10827 whole entry, looked up, the tested form may be a part): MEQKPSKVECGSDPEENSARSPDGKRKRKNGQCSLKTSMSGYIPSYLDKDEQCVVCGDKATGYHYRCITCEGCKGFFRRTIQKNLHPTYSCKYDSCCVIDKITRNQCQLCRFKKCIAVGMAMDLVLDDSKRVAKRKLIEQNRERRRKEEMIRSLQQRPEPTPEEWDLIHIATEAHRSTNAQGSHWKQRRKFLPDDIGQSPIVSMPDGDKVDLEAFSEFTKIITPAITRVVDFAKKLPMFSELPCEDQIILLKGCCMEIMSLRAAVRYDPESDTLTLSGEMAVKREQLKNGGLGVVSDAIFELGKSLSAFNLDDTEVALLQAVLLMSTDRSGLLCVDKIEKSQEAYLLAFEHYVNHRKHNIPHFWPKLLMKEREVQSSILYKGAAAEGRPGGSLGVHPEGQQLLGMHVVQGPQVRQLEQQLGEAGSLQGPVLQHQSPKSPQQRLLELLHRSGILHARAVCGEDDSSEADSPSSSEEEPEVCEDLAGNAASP
# Procedure, shortened: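 HepG2 cells transiently transfected with GAL4-UAS reporter units expressing chimeric NR-Gal4 proteins, dosed 24 hours with 3 nM 6-alpha-fluorotestosterone present. Reporter mRNA measured by RT-PCR and capillary electrophoresis; gain of signal fitted versus DMSO.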
# [8] = target: zebrafish Thyroid Hormone Receptor beta (TRb), thrb (gene 30607) (UniProt Q9PVE4); experiment: ATG_zfTRb_XSP1: Attagene TRANS-FACTORIAL Multi-Species (XSP1) HepG2 Assay for zebrafish Thyroid Hormone Receptor beta (TRb) (AID 2283809)
# zebrafish Thyroid Hormone Receptor beta (TRb), thrb (gene 30607), sequence (Q9PVE4 whole entry, looked up, the tested form may be a part): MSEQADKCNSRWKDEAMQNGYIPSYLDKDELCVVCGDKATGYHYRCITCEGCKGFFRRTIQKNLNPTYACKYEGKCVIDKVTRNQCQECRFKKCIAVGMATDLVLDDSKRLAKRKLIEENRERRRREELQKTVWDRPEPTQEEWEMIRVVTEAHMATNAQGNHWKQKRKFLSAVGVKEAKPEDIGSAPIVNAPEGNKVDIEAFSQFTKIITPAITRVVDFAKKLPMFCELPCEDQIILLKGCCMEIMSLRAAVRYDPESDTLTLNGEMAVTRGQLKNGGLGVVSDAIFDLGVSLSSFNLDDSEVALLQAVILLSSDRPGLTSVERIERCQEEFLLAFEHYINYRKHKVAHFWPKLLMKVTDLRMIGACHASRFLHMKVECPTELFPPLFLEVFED
# Procedure, shortened: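 HepG2 cells transiently transfected with multiplexed GAL4-UAS reporter units expressing chimeric zebrafish TRb–Gal4. Dosed 24 h with 3 nM 6-alpha-fluorotestosterone present; reporter mRNA measured by RT-PCR, HpaI digestion and capillary electrophoresis; gain of signal versus DMSO.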
# [9] = ATG_XTT_Cytotoxicity_XSP1: Cytotoxicity Assessment in the Attagene TRANS-FACTORIAL Multi-Species (XSP1) HepG2 Assay (AID 2283810)
# Procedure, shortened: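 XTT viability readout taken at 24 hours post-dosing in HepG2 liver cells co-treated with 3 nM 6-alpha-fluorotestosterone. Signal loss relative to DMSO controls reflects cytotoxicity.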
# [10] = ATG_M_06_XSP2: Attagene TRANS-FACTORIAL Multi-Species (XSP2) HepG2 Assay for M06 Transcription Factor (Internal Marker) (AID 2283811);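 further: hits are increases in signal above the DMSO baseline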
# Procedure, shortened: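 HepG2 cells transiently transfected with GAL4-UAS multi-reporter constructs, dosed 24 h with 3 nM 6-alpha-fluorotestosterone plus 1.5 nM norgestrel present to stimulate androgen receptor. Reporter mRNA quantified by RT-PCR, 6-FAM labelling, HpaI digestion and capillary electrophoresis; gain-of-signal fitted versus DMSO baseline.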
# [11] = system: turtle Androgen Receptor (AR), gene 101947425; experiment: ATG_trAR_XSP1: Attagene TRANS-FACTORIAL Multi-Species (XSP1) HepG2 Assay for turtle Androgen Receptor (AR) (AID 2283786)
# Procedure, shortened: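 HepG2 cells transiently transfected with a turtle AR–GAL4 chimera and GAL4-UAS reporter, co-treated with 3 nM 6-alpha-fluorotestosterone for partial stimulation. Reporter mRNA is quantified at 24 h by RT-PCR and capillary electrophoresis, gain-of-signal versus DMSO.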
# [12] = target: Estrogen receptor beta (Homo sapiens) (UniProt Q92731); experiment: ATG_hERb_XSP1: Attagene TRANS-FACTORIAL Multi-Species (XSP1) HepG2 Assay for human Estrogen Receptor (ESR2) (AID 2283788)
# Estrogen receptor beta (Homo sapiens), sequence (Q92731 whole entry, looked up, the tested form may be a part): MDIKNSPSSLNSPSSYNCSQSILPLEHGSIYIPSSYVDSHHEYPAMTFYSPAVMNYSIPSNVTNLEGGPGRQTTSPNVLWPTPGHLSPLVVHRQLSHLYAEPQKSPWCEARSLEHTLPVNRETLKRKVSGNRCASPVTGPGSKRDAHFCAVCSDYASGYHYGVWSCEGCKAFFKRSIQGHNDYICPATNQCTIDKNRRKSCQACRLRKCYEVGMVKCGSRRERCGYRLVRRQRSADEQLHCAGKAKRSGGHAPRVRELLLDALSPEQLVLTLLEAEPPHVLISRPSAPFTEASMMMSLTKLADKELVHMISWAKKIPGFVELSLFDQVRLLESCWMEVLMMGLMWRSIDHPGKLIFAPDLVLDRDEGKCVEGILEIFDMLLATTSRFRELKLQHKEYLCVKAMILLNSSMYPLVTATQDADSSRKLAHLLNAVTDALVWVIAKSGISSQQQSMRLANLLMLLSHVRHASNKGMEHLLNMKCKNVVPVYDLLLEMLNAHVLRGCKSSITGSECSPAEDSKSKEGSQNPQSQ
# Procedure, shortened: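 Read-out: reporter mRNA induction by RT-PCR, HpaI digestion and capillary electrophoresis fluorescence, fitted in positive direction relative to DMSO baseline. Human liver HepG2 cells expressing ERβ-Gal4 fusion, dosed 24 h, medium containing 3 nM 6-alpha-fluorotestosterone.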
# [13] = ATG_M_06_XSP1: Attagene TRANS-FACTORIAL Multi-Species (XSP1) HepG2 Assay for M06 Transcription Factor (Internal Marker) (AID 2283790)
# Procedure, shortened: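 Transfected HepG2 multi-reporter system treated 24 h in the presence of 3 nM 6-alpha-fluorotestosterone. The M06 internal marker transcript was quantified by RT-PCR with capillary electrophoresis as a background control, and gain of signal was scored versus DMSO.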
# [14] = ATG_M_61_XSP1: Attagene TRANS-FACTORIAL Multi-Species (XSP1) HepG2 Assay for M61 Transcription Factor (Internal Marker) (AID 2283797)
# Procedure, shortened: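 HepG2 cells transiently transfected with multiplexed GAL4-driven reporter units, dosed 24 h with 3 nM 6-alpha-fluorotestosterone present. Reporter mRNA quantified by RT-PCR, 6-FAM labelling, HpaI digestion and capillary electrophoresis; internal-marker background control, gain of signal versus DMSO.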
# [15] = system: turtle Thyroid Hormone Receptor, alpha (TRa), gene 101949057; experiment: ATG_trTRa_XSP1: Attagene TRANS-FACTORIAL Multi-Species (XSP1) HepG2 Assay for turtle Thyroid Hormone Receptor, alpha (TRa) (AID 2283806)
# Procedure, shortened: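 HepG2 cells transiently transfected with GAL4-UAS reporter units and chimeric receptor-Gal4 constructs, with 3 nM 6-alpha-fluorotestosterone present. Reporter mRNA was quantified 24 h after dosing by RT-PCR, 6-FAM labelling and capillary electrophoresis; gain of signal versus DMSO.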
# [16] = target: zebrafish Thyroid Hormone Receptor alpha (TRa), thraa (gene 30670) (UniProt Q98867); experiment: ATG_zfTRa_XSP1: Attagene TRANS-FACTORIAL Multi-Species (XSP1) HepG2 Assay for zebrafish Thyroid Hormone Receptor alpha (TRa) (AID 2283807)
# zebrafish Thyroid Hormone Receptor alpha (TRa), thraa (gene 30670), sequence (Q98867 whole entry, looked up, the tested form may be a part): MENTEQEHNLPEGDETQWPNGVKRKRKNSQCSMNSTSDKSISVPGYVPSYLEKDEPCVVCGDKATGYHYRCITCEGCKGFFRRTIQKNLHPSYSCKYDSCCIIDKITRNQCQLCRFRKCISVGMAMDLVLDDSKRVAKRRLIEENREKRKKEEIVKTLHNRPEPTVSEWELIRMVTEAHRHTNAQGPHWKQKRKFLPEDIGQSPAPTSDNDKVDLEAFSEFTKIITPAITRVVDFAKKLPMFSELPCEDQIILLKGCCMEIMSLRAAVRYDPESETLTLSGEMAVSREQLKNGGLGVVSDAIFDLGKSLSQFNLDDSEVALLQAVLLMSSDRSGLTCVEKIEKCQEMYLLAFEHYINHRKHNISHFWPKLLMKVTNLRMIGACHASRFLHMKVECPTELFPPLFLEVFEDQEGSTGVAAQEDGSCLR
# Procedure, shortened: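 HepG2 cells transiently transfected with GAL4-UAS reporter units including a zebrafish TRa–Gal4 chimera, dosed 24 h with 3 nM 6-alpha-fluorotestosterone present. Reporter mRNA quantified by RT-PCR and capillary electrophoresis; gain versus DMSO.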
# [17] = target: GAL4 Transcription Factor (Internal Marker), GAL4 (gene 855828) (UniProt P04386); experiment: ATG_GAL4_XSP1: Attagene TRANS-FACTORIAL Multi-Species (XSP1) HepG2 Assay for GAL4 Transcription Factor (Internal Marker) (AID 2283789)
# Procedure, shortened: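 HepG2 cells transiently transfected with multiplexed GAL4-UAS reporter units were exposed for 24 h with 3 nM 6-alpha-fluorotestosterone present. Reporter mRNA was quantified by RT-PCR, FAM labelling, HpaI digestion and capillary electrophoresis; background-control readout, gain-of-signal versus DMSO.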
# [18] = target: human Thyroid hormone Receptor beta (TRb), THRB (gene 7068) (UniProt P10828); experiment: ATG_hTRb_XSP1: Attagene TRANS-FACTORIAL Multi-Species (XSP1) HepG2 Assay for human Thyroid hormone Receptor beta (TRb) (AID 2283808)
# human Thyroid hormone Receptor beta (TRb), THRB (gene 7068), sequence (P10828 whole entry, looked up, the tested form may be a part): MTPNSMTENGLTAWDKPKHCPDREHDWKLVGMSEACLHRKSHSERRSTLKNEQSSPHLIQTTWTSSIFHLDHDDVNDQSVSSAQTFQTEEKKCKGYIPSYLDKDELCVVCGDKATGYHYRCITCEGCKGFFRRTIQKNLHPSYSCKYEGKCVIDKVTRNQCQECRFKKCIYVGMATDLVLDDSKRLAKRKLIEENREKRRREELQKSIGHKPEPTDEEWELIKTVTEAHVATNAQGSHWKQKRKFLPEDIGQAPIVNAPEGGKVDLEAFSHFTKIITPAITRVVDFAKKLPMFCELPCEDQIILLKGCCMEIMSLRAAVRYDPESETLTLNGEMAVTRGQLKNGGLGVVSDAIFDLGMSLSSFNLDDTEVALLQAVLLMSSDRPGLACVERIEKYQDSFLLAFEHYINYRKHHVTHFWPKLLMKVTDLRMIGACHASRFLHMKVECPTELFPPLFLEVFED
# Procedure, shortened: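 HepG2 cells transiently transfected with reporter units driving GAL4-UAS reporters for chimeric NR-Gal4 proteins; 24 h chemical exposure with 3 nM 6-alpha-fluorotestosterone present. Reporter mRNA quantified by RT-PCR and capillary electrophoresis, gain of signal versus DMSO.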
compound,measurement,setting,value
CCCCOCN(C(=O)CCl)c1c(CC)cccc1CC,AC50,AR (gene 367),75.7 µM (active)
CSC(=O)c1c(C(F)F)nc(C(F)(F)F)c(C(=O)SC)c1CC(C)C,outcome,[1],inactive
same,outcome,[2],inactive
same,AC50,[3],7.26 µM (active)
same,outcome,[4],inactive
same,AC50,[5],3.94 µM (active)
same,AC50,[6],0.139 µM (active)
same,outcome,[7],inactive
same,outcome,[8],inactive
same,outcome,[9],inactive
COP(=S)(OC)SCn1nnc2ccccc2c1=O,AC50,AR (gene 367),83.1 µM (active)
same,outcome,[10],inactive
CCOc1cc(C(C)(C)C)ccc1C1COC(c2c(F)cccc2F)=N1 (stereo not drawn),AC50,AR (gene 367),13.2 µM (active)
COC(=O)c1c(C(F)F)nc(C(F)(F)F)c(C2=NCCS2)c1CC(C)C,outcome,AR (gene 367),inactive
Cc1c(COC(=O)[C@@H]2[C@H](/C=C(\Cl)C(F)(F)F)C2(C)C)cccc1-c1ccccc1,outcome,[11],inactive
same,AC50,[12],100 µM (active)
same,outcome,[13],inactive
same,outcome,[14],inactive
same,outcome,[1],inactive
same,outcome,[2],inactive
same,outcome,[3],inactive
same,AC50,[5],42.5 µM (active)
same,AC50,[6],2.23 µM (active)
same,outcome,[15],inactive
same,outcome,[16],inactive
Clc1cccc(C(Cl)(Cl)Cl)n1,outcome,AR (gene 367),inactive
COP(=S)(OC)Oc1ccc([N+](=O)[O-])c(C)c1,AC50,[12],64 µM (active)
same,outcome,[17],inactive
same,outcome,[13],inactive
same,outcome,[14],inactive
same,outcome,[2],inactive
same,AC50,[3],64.4 µM (active)
same,outcome,[4],inactive
same,AC50,[5],100 µM (active)
same,AC50,[6],27.4 µM (active)
same,outcome,[7],inactive
same,outcome,[15],inactive
same,outcome,[16],inactive
same,outcome,[18],inactive
same,outcome,[8],inactive
same,outcome,[9],inactive
same,outcome,[10],inactive
COc1ccc(-c2ccccc2)cc1NNC(=O)OC(C)C,outcome,AR (gene 367),inactive
Cc1cnc(C2=NC(C)(C(C)C)C(=O)N2)c(C(=O)O)c1 (stereo not drawn),outcome,AR (gene 367),inactive
CCCCC(O)(Cn1cncn1)c1ccc(Cl)cc1Cl (stereo not drawn),AC50,AR (gene 367),57.3 µM (active)
C=C(C)CN(CC)c1c([N+](=O)[O-])cc(C(F)(F)F)cc1[N+](=O)[O-],outcome,[10],inactive
CC(C)N1C(=O)N(c2ccccc2)CSC1=NC(C)(C)C,AC50,AR (gene 367),50 µM (active)
CCOP(=O)(OCC)Oc1nc(Cl)c(Cl)cc1Cl,AC50,AR (gene 367),76 µM (active)
